Results filed as inconclusive are left out. Calls of active or inactive are those of the source. The call rests on the fitted dose curve; in most records, active means well fitted inhibition curve with a large enough effect; inconclusive means small, poorly fitted or top-dose-only effect; inactive means no such curve, though single readings can be large or run the other way.
target: Cytochrome P450 3A7 (Homo sapiens) (UniProt P24462); assay: Cytochrome P450 family 3 subfamily A member 7 (CYP3A7) small molecule antagonists: luciferase biochemical qHTS assay (AID 1963596); details: P450-Glo CYP3A7 enzyme luminescence, 1 h; series mostly up to 57.4 µM; activity change, negative = inhibition: at the top concentration; further: nearly all actives have a fitted effect of over 40% in size
Description: National Center for Advancing Translational Sciences [NCATS] Assay Overview: Cytochrome P450 (CYP) enzymes are membrane-bound hemeproteins that play a key role in metabolism of drugs and xenobiotics. The CYP3A subfamily is the most abundant, representing 30% of the total adult hepatic CYP content, whereas CYP3A7 is found predominantly in human fetal liver and accounts up to 50% of the total fetal hepatic CYP content. Testing the effect of chemicals on CYP isozymes is useful to minimize the adverse drug reactions and toxicities in the drug development process. Chemicals were tested for their effect on CYP enzyme activities by using P450-Glo (TM) screening systems (Promega Corporation, Madison, WI). These systems provide a luminescent method containing proluciferin substrates and are converted to luciferin products by CYP isozymes. The luciferin products formed are detected with a luciferin detection reagent, and the amount of light produced is proportional to CYP activity. P450-Glo (TM) CYP3A7 screening system (Catalog. No. V8812) was used to detect the compounds that interfere with CYP3A7 activity. The positive control compound used for CYP3A7 assay is ketoconazole (Sigma-Aldrich, St. Louis, MO).
Assay Protocol Summary: Two ul of enzyme-substrate mix was dispensed into medium binding white/solid 1536-well plates (Greiner Bio-One North America Inc., Monroe, NC) using a Flying Reagent Dispenser (FRD, Aurora Discovery, San Diego, CA). Compounds dissolved in DMSO, and positive control (ketoconazole) were transferred to the assay plates at 23 nl using a Pintool station (Wako, San Diego, CA). The assay plates were incubated at room temperature for 10 min. Then 2 ul of NADPH regeneration solution was added to each well of the assay plates using an FRD and incubated at room temperature for 1 h. The reaction was stopped by adding 4 ul of detection reagent using an FRD and after 20 min incubation at room temperature the luminescence signal was measured using a ViewLux plate reader (Perkin Elmer, Shelton, CT). Data were expressed as relative luminescence units.
On the % scale 0 is the no-effect control and ±100 the full control effect; potency means the concentration at half of the fitted maximal effect.

Cytochrome P450 3A7 (Homo sapiens), sequence (P24462 whole entry, looked up): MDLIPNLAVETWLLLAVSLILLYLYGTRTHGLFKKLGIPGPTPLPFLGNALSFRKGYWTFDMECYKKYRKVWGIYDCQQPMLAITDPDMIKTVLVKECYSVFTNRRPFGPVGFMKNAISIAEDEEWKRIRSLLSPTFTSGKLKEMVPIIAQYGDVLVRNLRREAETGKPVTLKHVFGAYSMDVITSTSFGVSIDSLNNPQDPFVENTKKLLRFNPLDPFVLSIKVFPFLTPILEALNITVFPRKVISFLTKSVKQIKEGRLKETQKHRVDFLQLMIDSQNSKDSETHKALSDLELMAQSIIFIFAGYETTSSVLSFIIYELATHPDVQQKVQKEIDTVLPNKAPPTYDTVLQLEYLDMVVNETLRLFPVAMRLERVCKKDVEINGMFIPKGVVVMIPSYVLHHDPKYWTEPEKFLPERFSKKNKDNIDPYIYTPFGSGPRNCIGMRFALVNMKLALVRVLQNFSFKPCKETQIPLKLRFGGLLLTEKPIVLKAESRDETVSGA

Row | SMILES | activity change, negative = inhibition | Potency
1 | C=CCNc1nc(NCC=C)nc(N2CCN(C(c3ccc(F)cc3)c3ccc(F)cc3)CC2)n1 | -9.96% (inactive) | –
2 | C[N+](C)(C)CCOC(=O)CCC(=O)OCC[N+](C)(C)C | 9.2% (inactive) | –
3 | C[N+]1(C)CCC(=C(c2ccccc2)c2ccccc2)CC1 | -5.06% (inactive) | –
4 | CC(C)(C(=O)c1cccnc1)c1cccnc1 | -14.9% (inactive) | –
5 | CCN1CCC[C@@H]1CNC(=O)c1ccc2c(c1)NC(=O)c1cccc(C)c1S2 | – | 20 µM (active)
6 | c1ccc(-c2csc(N3CCOCC3)n2)cc1 | 0% (inactive) | –
7 | Cc1cn(C[C@H](N)C(=O)O)c(=O)n(Cc2ccsc2C(=O)O)c1=O | -2.32% (inactive) | –
8 | COc1ccc2c(c1)CCCC2=O | 1.91% (inactive) | –
9 | Nc1c2c(nc3ccccc13)CCCC2 | -17.2% (inactive) | –
10 | CC(C)[C@@H]1C(=O)N(S(C)(=O)=O)[C@@H]2CCN(C(=O)/C=C/CN3CCCCC3)[C@H]21 | -27.6% (inactive) | –
11 | CCCC(=O)O[C@]1(C(=O)CO)CC[C@H]2[C@@H]3CCC4=CC(=O)CC[C@]4(C)[C@H]3[C@@H](O)C[C@@]21C | -5.84% (inactive) | –
12 | Cc1[nH]c(C)c(Cl)c(=O)c1Cl | -14% [at 23.9 µM] (inactive) | –
13 | Cn1cc(S(C)=O)c(=O)c2ccc(F)cc21 (stereo not given) | -14.2% (inactive) | –
14 | Nc1nc(Cl)nc2c1ncn2[C@@H]1O[C@H](CO)[C@@H](O)[C@@H]1F | – | inactive
15 | CN1CCC(Nc2nc(Nc3ccc(Oc4ccccc4)cc3)c3c(=O)[nH]cc(Br)c3n2)CC1 | – | 6.74 µM (active)
16 | CC(=O)NS(=O)(=O)c1ccc(N)cc1 | 20.1% (inactive) | –
17 | FC(F)(F)C(F)(F)C(F)(F)C(F)(F)C(F)(F)C(F)(F)C(F)(F)C(F)(F)Br | 3.69% (inactive) | –
18 | CCCN[C@H]1CCc2nc(N)sc2C1 | 31.4% (inactive) | –
19 | CCN(CC)CCNC(=O)c1ccc(NC(C)=O)cc1 | -1.48% (inactive) | –
20 | C[N+]1(CC2COC(c3ccccc3)(c3ccccc3)O2)CCCCC1 (stereo not given) | -5.24% [at 23.9 µM] (inactive) | –

Row | SMILES | activity change, negative = inhibition | Potency
21 | COC(=O)c1nc(Cl)c(Cl)nc1N | 16.7% (inactive) | –
22 | COc1cc(C=O)ccc1O | -10.2% (inactive) | –
23 | CCc1c(O)cc(O)c(C(=O)c2ccc(OCCN3CCOCC3)c(OC)c2)c1CC(=O)N(CCOC)CCOC | -20.4% (inactive) | –
24 | CCCc1nc(C(C)(C)O)c(C(=O)O)n1Cc1ccc(-c2ccccc2-c2nn[nH]n2)cc1 | -18.3% (inactive) | –
25 | O=C(NC[C@H](O)CN1CCc2ccccc2C1)c1cc(NC2COC2)ncn1 | -21.7% (inactive) | –
26 | O=C(CN1CCNCC1)NC1CCCCC1 | -3.9% (inactive) | –
27 | O=C(O)CCCCC(=O)O | -12.2% (inactive) | –
28 | CC(C)(CO)[C@@H](O)C(=O)NCCCO | -8.82% (inactive) | –
29 | N#CSCC(=O)O | -19.8% (inactive) | –
30 | CNCCc1ccccn1 | -1.85% (inactive) | –
31 | Cc1onc(-c2ccccc2)c1C(=O)Cl | 16.2% (inactive) | –
32 | CCCn1c(=O)c2[nH]c(-c3cnn(Cc4cccc(C(F)(F)F)c4)c3)nc2n(CC)c1=O | -9.31% (inactive) | –
33 | CN[C@@H](C)C(=O)N[C@H]1CN(C(=O)CC(C)C)CC[C@H]2CC[C@@H](C(=O)NC(c3ccccc3)c3ccccc3)N2C1=O | -16.6% (inactive) | –
34 | COc1ccc2c(OCc3nnc4ccc(-c5ccccc5)nn34)ccnc2c1 | -23.3% (inactive) | –
35 | O=C(O)CCNC(=O)c1ccccc1 | 15% (inactive) | –
36 | Nc1nc(Cl)nc2c1ncn2[C@H]1C[C@H](O)[C@@H](CO)O1 | 1.97% (inactive) | –
37 | COc1cc2c(Oc3ccc4[nH]c(C)cc4c3F)ncnc2cc1OCCCN1CCCC1 | -26.6% (inactive) | –
38 | CCCC(=O)Nc1ccc(OCC(O)CNC(C)C)c(C(C)=O)c1 (stereo not given) | -10.6% (inactive) | –
39 | COC(=O)c1cc(Cl)c(NC(C)=O)cc1OC | -24.5% (inactive) | –
40 | CC(C)c1c2cc(-c3ccnc(NC4CCC(NC5CCOCC5)CC4)n3)ccc2nn1C (stereo not given) | -19.1% (inactive) | –

Reference: PubChem BioAssay (NCATS)
